# Source: PubChem BioAssay
# Active and inactive are the calls of the source. Unless noted, the rule behind the calls is not given here.
# What was measured:
# [1] = HepG2 liver cancer cell viability effects, profiling panel, resazurin fluorescence, 24 h, PK04 Diversity Set (AID 1172); settings: higher = more signal
# [2] = basal S. cerevisiae growth modulation, no modifier, primary screen, OD600, strain BY4716, 24 h, basal condition (AID 1173); settings: OD600, 24 h, higher = more signal, called active from +8 up or from −8 down
# [3] = MM1S myeloma cell viability, profiling panel, resazurin fluorescence, basal, 24 h, PK04 Diversity Set (AID 1174); settings: higher = more signal, called active from +8 up or from −8 down;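 note: MM1S multiple myeloma cell line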
# [4] = target: Dihydroorotate dehydrogenase (quinone), mitochondrial (Plasmodium falciparum (isolate 3D7)) (UniProt Q08210); test: PfDHODH enzyme inhibitors, primary screen, biochemical, C-terminal His tag, absorbance 600 nm (AID 1175); settings: DCIP absorbance 600 nm, higher = more signal, called active from +8 up or from −8 down;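 note: recombinant parasite enzyme with a five histidine tag at its C terminus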
# Sequence of Dihydroorotate dehydrogenase (quinone), mitochondrial (Plasmodium falciparum (isolate 3D7)) (Q08210 whole entry, looked up): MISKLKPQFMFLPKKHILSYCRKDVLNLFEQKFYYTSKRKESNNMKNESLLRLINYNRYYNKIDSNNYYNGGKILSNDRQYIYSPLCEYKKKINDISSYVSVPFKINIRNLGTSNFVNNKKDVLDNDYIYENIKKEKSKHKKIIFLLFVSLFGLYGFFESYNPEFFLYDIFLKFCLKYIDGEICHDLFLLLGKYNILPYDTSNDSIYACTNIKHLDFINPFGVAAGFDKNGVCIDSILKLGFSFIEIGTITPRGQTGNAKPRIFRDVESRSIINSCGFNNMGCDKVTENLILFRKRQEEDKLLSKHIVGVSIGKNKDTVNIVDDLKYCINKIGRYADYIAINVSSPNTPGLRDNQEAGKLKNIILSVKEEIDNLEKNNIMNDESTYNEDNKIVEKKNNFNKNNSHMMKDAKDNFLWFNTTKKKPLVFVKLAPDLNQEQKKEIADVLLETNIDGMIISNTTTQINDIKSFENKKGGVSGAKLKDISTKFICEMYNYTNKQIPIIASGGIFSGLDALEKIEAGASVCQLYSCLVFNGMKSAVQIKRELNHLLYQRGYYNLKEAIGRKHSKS
# [5] = P. aeruginosa biofilm formation inhibitors, primary screen, strain PAO1, LB-PBS medium, absorbance 600 nm (AID 1176); settings: P. aeruginosa PAO1 growth/biofilm, A600, 12 h; higher = more signal
# [6] = S. cerevisiae RM11-1a growth modifiers, primary screen, strain RM11-1a, OD600, basal, 24 h (AID 1177); settings: OD600, 24 h, higher = more signal, called active from +8 up or from −8 down;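 note: cultures grown under basal conditions with no added stressor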
# [7] = E. coli acrAB mutant growth effects, primary screen, E. coli filamentation inducers, strain DRC39, OD650, 24 h (AID 1178); settings: higher = more signal, called active from +8 up or from −8 down;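 note: growth measured as culture turbidity by optical density at 650 nm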
# [8] = E. coli acrAB mutant growth effects, primary screen, E. coli filamentation inducers, strain DRC39, OD650, 48 h (AID 1179);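 note: screen aims at cell division blockers that make cells filament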; settings: E. coli DRC39 delta-acrAB growth, higher = more signal, called active from +8 up or from −8 down
# [9] = RPMI8226 myeloma cell viability, profiling panel, resazurin fluorescence, basal, 24 h, PK04 Diversity Set (AID 1180); settings: higher = more signal;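 note: RPMI8826 multiple myeloma cell line at 5000 cells per well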
# [10] = target: E3 ubiquitin-protein ligase XIAP (Homo sapiens) (UniProt P98170); test: XIAP binders, primary screen, biophysical, small-molecule microarray, fluorescence 635 nm (AID 1181); settings: small-molecule microarray binding, higher = more signal;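 note: score merges 667 nm emission and signal to noise over triplicate slides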
# Sequence of E3 ubiquitin-protein ligase XIAP (Homo sapiens) (P98170 whole entry, looked up): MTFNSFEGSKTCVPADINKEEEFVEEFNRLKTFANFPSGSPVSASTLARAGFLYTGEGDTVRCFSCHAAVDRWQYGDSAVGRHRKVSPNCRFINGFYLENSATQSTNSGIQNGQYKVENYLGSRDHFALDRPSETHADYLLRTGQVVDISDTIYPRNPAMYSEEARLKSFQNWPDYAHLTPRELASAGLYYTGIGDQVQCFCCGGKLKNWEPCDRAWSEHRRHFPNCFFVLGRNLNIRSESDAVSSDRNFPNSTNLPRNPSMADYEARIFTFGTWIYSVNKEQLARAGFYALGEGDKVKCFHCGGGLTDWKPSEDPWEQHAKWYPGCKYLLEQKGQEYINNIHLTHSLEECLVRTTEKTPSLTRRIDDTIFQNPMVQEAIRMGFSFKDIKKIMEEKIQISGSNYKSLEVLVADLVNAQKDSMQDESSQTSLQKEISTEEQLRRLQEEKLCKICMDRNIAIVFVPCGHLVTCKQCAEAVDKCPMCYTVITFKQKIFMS
# [11] = tested on: XIP peptide (Xip251-270) binding; test: small-molecule binders of XIP peptide, primary screen, biochemical, small-molecule microarray, fluorescence 635/667 nm, 0.1 µg/mL protein (AID 1182); settings: fluorescent protein binding, 635 nm, higher = more signal, called active from +8 up or from −8 down
# [12] = tested on: XIP peptide (Xip251-270); test: small-molecule binders of XIP peptide, primary screen, biochemical, small-molecule microarray, fluorescence 635/667 nm, 0.5 µg/mL protein (AID 1183); settings: small-molecule microarray binding, fluorescence 635 nm; higher = more signal
# [13] = Plasmodium falciparum growth inhibition, primary screen, strain 3D7, DAPI fluorescence, 100 nL (AID 1184);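 note: parasites grown inside human red blood cells in medium with human serum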; settings: P. falciparum 3D7 growth, 3 d, higher = more signal
# [14] = target: Homeobox protein Hox-A13 (Mus musculus) (UniProt Q62424); test: inhibitors of HoxA13-DNA binding, primary screen, biochemical, fluorescence polarization, labeled oligonucleotide (AID 1185); settings: 15 min, higher = more signal, called active from +8 up or from −8 down
# Sequence of Homeobox protein Hox-A13 (Mus musculus) (Q62424 whole entry, looked up): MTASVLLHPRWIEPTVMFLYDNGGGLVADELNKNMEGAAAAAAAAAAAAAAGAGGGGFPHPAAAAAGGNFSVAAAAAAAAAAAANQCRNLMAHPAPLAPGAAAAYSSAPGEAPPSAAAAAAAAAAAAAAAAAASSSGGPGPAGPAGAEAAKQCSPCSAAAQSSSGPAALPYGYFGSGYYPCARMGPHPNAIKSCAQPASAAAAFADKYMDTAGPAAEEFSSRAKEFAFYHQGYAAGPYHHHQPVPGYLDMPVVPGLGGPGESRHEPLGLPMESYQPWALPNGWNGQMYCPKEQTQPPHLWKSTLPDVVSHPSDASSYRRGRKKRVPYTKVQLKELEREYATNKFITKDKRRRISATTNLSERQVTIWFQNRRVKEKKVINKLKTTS
# [15] = inhibitors of hydroxyurea-induced Chk1 phosphorylation, primary screen, imaging, HeLa, phospho-Chk1 antibody, percent positive cells (AID 1186); settings: hydroxyurea-induced phospho-Chk1 immunofluorescence imaging, higher = more signal
# [16] = inhibitors of hydroxyurea-induced Chk1 phosphorylation, primary screen, imaging, HeLa, phospho-Chk1 nuclear intensity (AID 1187); settings: hydroxyurea-induced phospho-Chk1 immunofluorescence imaging, higher = more signal
SMILES,z-score [1],z-score [2],z-score [3],composite z-score [4],z-score [5],z-score [6],z-score [7],z-score [8],z-score [9],composite z-score [10],composite z-score [11],composite z-score [12],z-score [13],z-score [14],z-score [15],z-score [16]
CCCC[C@@H]1C[C@H]1[C@@H](NC(=O)C(C)(C)C)c1ccc(C(F)(F)F)cc1,-0.549,0.594 (inactive),-0.858 (inactive),-3.55 (inactive),3.07 (inactive),1.17 (inactive),-0.483 (inactive),-0.631 (inactive),2.01,0.0256,0.503 (inactive),0.414,-0.948,1.43 (inactive),-0.109 (inactive),-0.236 (inactive)
COC(=O)[C@@]1(Cc2ccc(OC)cc2)[C@H]2c3cc(C(=O)N(C)C)n(C)c3C[C@H]2CN1C(=O)c1ccccc1,-0.105,1.3 (inactive),-2.26 (inactive),-0.342 (inactive),0.976 (inactive),0.241 (inactive),-0.372 (inactive),-1.28 (inactive),-2.45,0.0279,-0.0515 (inactive),0.764,-1.4,-3.49 (inactive),-0.0095 (inactive),0.0799 (inactive)
O=C1C2C=CC(C(O)CCc3ccccc3)N(Nc3ccccc3F)C2C(=O)N1c1ccccc1 (centres undefined),0.0011,0.14 (inactive),0.209 (inactive),-0.442 (inactive),0.0083 (inactive),-0.253 (inactive),-0.837 (inactive),0.0277 (inactive),0.799,0.272,0.605 (inactive),0.524,-0.0934,-2.76 (inactive),0.652 (inactive),0.699 (inactive)
C=CCN1C(=O)[C@]2(O[C@H](CCn3cc([C@H](O)c4ccccc4)nn3)[C@@H]([Si](C)(C)c3ccc(OC)cc3)[C@@H]2C)c2ccccc21,-1.25,-0.242 (inactive),-1.68 (inactive),-0.591 (inactive),1.29 (inactive),0.507 (inactive),0.617 (inactive),0.169 (inactive),-1.69,-0.104,0.507 (inactive),-0.579,-1.69,-5.68 (inactive),-0.831 (inactive),-0.475 (inactive)
O=C1c2ccccc2[C@](Cc2ccccc2I)(C(=O)NCCN2CCOCC2)[C@H](c2ccc(CO)cc2)N1C1CCCCC1,-0.16,-1.21 (inactive),-0.526 (inactive),-0.119 (inactive),0.531 (inactive),0.358 (inactive),0.29 (inactive),0.205 (inactive),-0.954,0.0623,0.45 (inactive),0.652,-1.79,-5.61 (inactive),0.16 (inactive),-6.65 (inactive)
OCCCC1=CC(c2cccs2)N(Cc2cc3c(cc2Br)OCO3)CC1 (centres undefined),-0.429,-2.09 (inactive),-0.643 (inactive),-0.966 (inactive),0.531 (inactive),-0.174 (inactive),-0.341 (inactive),-0.681 (inactive),-0.829,0.019,0.412 (inactive),0.435,-1.82,-2.36 (inactive),0.32 (inactive),0.998 (inactive)
CC(C)(C)OC(=O)CC[C@]1(C(=O)N2CCOCC2)N=C(c2ccc(OCCCO)cc2)O[C@H]1c1ccccc1N=[N+]=[N-],0.548,-0.515 (inactive),-0.095 (inactive),-0.793 (inactive),-0.0684 (inactive),0.207 (inactive),0.453 (inactive),0.314 (inactive),0.187,0.115,0.472 (inactive),0.472,-2.28,-5.38 (inactive),-0.112 (inactive),0.0839 (inactive)
C[N+](C)(C)CCCCCCNC(=O)[C@@H]1C[C@@H]2C(=O)N[C@@H](Cc3ccccc3)C(=O)N2[C@@H]1c1cccc(OCCO)c1,0.844,-0.393 (inactive),0.328 (inactive),-0.0631 (inactive),-0.27 (inactive),0.153 (inactive),1.14 (inactive),1.35 (inactive),0.755,0.0905,0.694 (inactive),0.814,-0.145,-4.83 (inactive),-0.362 (inactive),-0.398 (inactive)
CC(C)NC(=O)[C@@H]1c2ccccc2C(=O)N(C2Cc3ccccc3C2)[C@H]1c1ccc(CO)cc1,0.785,0.0928 (inactive),1.16 (inactive),-0.427 (inactive),-0.0528 (inactive),0.744 (inactive),0.859 (inactive),0.95 (inactive),1.59,0.133,0.536 (inactive),0.787,-0.826,-1.94 (inactive),-0.24 (inactive),0.0987 (inactive)
O=C(NCCN1CCOCC1)C1N=C(c2ccc(OCCCO)cc2)N(c2ccccc2)O1 (centres undefined),-0.154,0.554 (inactive),0.602 (inactive),0.301 (inactive),-0.978 (inactive),-0.377 (inactive),0.149 (inactive),0.116 (inactive),0.385,0.172,2.46 (inactive),0.738,-0.122,-1.6 (inactive),-0.227 (inactive),-0.0873 (inactive)
C=C(CCCC)/C(=C/C[C@H](OC(=O)c1ccncc1)c1ccccc1OCCO)c1cnc2ccccc2c1,0.381,-0.0677 (inactive),-1.07 (inactive),-2.03 (inactive),1.23 (inactive),-0.254 (inactive),0.133 (inactive),0.126 (inactive),-0.64,-0.252,0.8 (inactive),0.575,-2.96,-4.41 (inactive),0.618 (inactive),0.783 (inactive)
C=CCNC(=O)[C@H]1[C@@H]2C(=O)O[C@@H](c3ccccc3)[C@@H](c3ccccc3)N2[C@@H](c2ccccc2OCCO)[C@]12C(=O)Nc1ccc(C#CCC(C(=O)OC)C(=O)OC)cc12,0.57,2.25 (inactive),-7.81 (inactive),-0.95 (inactive),2.07 (inactive),3.57 (inactive),0.284 (inactive),-0.303 (inactive),-7.24,-0.159,0.924 (inactive),0.737,-2.25,-2.6 (inactive),-0.0106 (inactive),0.259 (inactive)
O=C1O[C@H](c2ccccc2)[C@H](c2ccccc2)N2[C@H]1[C@@H](C(=O)N1CCCCCCC1)[C@]1(C(=O)Nc3ccc(C#CCCO)cc31)[C@H]2c1ccccc1OCCO,-0.118,1.09 (inactive),-1.12 (inactive),0.929 (inactive),1.15 (inactive),2.99 (inactive),-0.805 (inactive),-0.106 (inactive),-2.97,2.87,9.51 (active),1.07,-2.07,4.52 (inactive),0.208 (inactive),0.259 (inactive)
COCCOC(=O)N1C(=O)[C@@]2(c3cc(C#CCNC(N)=O)ccc31)[C@H](C(=O)Nc1nc3ccccc3s1)[C@H]1C(=O)O[C@H](c3ccccc3)[C@H](c3ccccc3)N1[C@@H]2c1ccc(OCCO)cc1,0.382,1.83 (inactive),0.114 (inactive),-0.716 (inactive),2.41 (inactive),1.41 (inactive),-0.27 (inactive),-0.463 (inactive),-0.397,0.0402,0.113 (inactive),-0.221,0.764,0.886 (inactive),-0.0719 (inactive),-0.0419 (inactive)
CCOC(=O)C[C@H]1[C@H](OC(=O)c2ccc(C(=O)c3ccccc3)cc2)[C@@H](NC(=O)CC(C)C)c2cc(OCCCO)ccc2N1C(=O)c1ccc2ccccc2n1,0.85,1.1 (inactive),-0.469 (inactive),-0.888 (inactive),0.453 (inactive),0.8 (inactive),-0.0708 (inactive),0.648 (inactive),-0.0956,-0.102,1.24 (inactive),0.642,-0.057,-2.72 (inactive),-0.776 (inactive),-0.687 (inactive)
C=CCNC(=O)[C@@H]1[C@H]2C(=O)O[C@H](c3ccccc3)[C@H](c3ccccc3)N2[C@H](c2ccc(OCCO)cc2)[C@@]12C(=O)Nc1ccc(C#CCC(C(=O)OC)C(=O)OC)cc12,0.874,1.12 (inactive),-6.55 (inactive),-4.92 (inactive),1.89 (inactive),2.26 (inactive),0.196 (inactive),0.286 (inactive),-5.98,0.132,1.21 (inactive),0.905,-2.22,-1.05 (inactive),0.222 (inactive),0.477 (inactive)
C=CC[C@]1(C(=O)NCCCOC)N=C(c2ccc(OCCCO)cc2)O[C@H]1c1ccccc1CN=[N+]=[N-],0.127,-0.024 (inactive),-0.266 (inactive),-0.339 (inactive),0.978 (inactive),-0.755 (inactive),-0.161 (inactive),-0.347 (inactive),-0.257,-0.0134,0.967 (inactive),0.763,-2.52,-5.11 (inactive),0.14 (inactive),-0.0062 (inactive)
Cc1ccccc1C(O)C1C=CC2C(=O)N(c3ccccc3)C(=O)C2N1Nc1ccc(C(C)C)cc1 (centres undefined),-1.7,-0.945 (inactive),-1.31 (inactive),1.82 (inactive),0.807 (inactive),1.93 (inactive),-0.765 (inactive),-1.14 (inactive),-1.06,1.24,0.167 (inactive),0.599,-0.739,-1.77 (inactive),0.524 (inactive),0.118 (inactive)
COCCOC(=O)N1C(=O)[C@@]2(c3cc(C#CC4(O)CCCCCC4)ccc31)[C@H](c1ccccc1OCCO)N1[C@H](c3ccccc3)[C@H](c3ccccc3)OC(=O)[C@H]1[C@@H]2C(=O)N1CCN(c2ncccn2)CC1,-0.645,1.61 (inactive),-0.349 (inactive),0.122 (inactive),2.03 (inactive),2.39 (inactive),0.0296 (inactive),0.946 (inactive),-0.874,0.0774,-0.0186 (inactive),0.744,-2.23,-0.571 (inactive),-0.353 (inactive),-0.189 (inactive)
